Where “and” joins values, the source holds several entries; their conditions need not be identical. Equal values may be shown once. More than one record can exist for a structure, and the calls need not agree. Calls of active or inactive are those of the source. How the source made its calls: active means hit-call score of the fitted dose curve at least 0.9, where 1 is the maximum; inactive means score below 0.9.
Experiments:
[1] = ATG_E_Box_CIS: Attagene CIS-FACTORIAL HepG2 Assay for human Enhancer Box (E-box) (AID 2282936); details: HepG2 E-box cis-reporter transcription, actives raise or lower the signal
Method in brief: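 Multiplexed CIS reporter system in transiently transfected HepG2 cells measures native transcription factor activity. Reporter RNA after 24 h exposure is profiled by RT-PCR-capillary electrophoresis.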

[2] = ATG_M_61_CIS: Attagene CIS-FACTORIAL HepG2 Assay for M61 Transcription Factor (Internal Marker) (AID 2282937); details: HepG2 Attagene CIS-FACTORIAL M61 internal marker reporter; actives raise or lower the signal
Method in brief: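 Using transiently transfected HepG2 liver cells, reporter transcript levels were assessed 24 h post-dosing by RT-PCR and capillary electrophoresis. Changes in either direction were fitted relative to DMSO controls.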

[3] = ATG_EGR_CIS: Attagene CIS-FACTORIAL HepG2 Assay for human Early Growth Response 1 (EGR1) (AID 2282938); details: HepG2 Attagene CIS-FACTORIAL EGR reporter mRNA; actives raise or lower the signal
Method in brief: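 Fluorescent capillary-electrophoresis signal of reporter cDNA fragments serves as read-out. HepG2 cells bear transiently transfected cis-promoter reporter units and are exposed 24 h; gain- or loss-of-signal is fitted against DMSO.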

[4] = ATG_M_19_CIS: Attagene CIS-FACTORIAL HepG2 Assay for M19 Transcription Factor (Internal Marker) (AID 2282939); details: HepG2 Attagene CIS-FACTORIAL M19 internal marker reporter; actives raise or lower the signal
Method in brief: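 Transfect HepG2 with MRTU reporter library → dose chemical, 24 h → isolate total RNA, reverse-transcribe with oligo(dT) → PCR, 6-FAM label, HpaI cut (2 h, 37 C) → capillary electrophoresis. Bidirectional fit vs DMSO.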

[5] = ATG_Ets_CIS: Attagene CIS-FACTORIAL HepG2 Assay for human Erythroblast Transformation Specific (ETS) (AID 2282941); details: HepG2 ETS cis-reporter transcription, actives raise or lower the signal
Method in brief: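 Human HepG2 hepatoma cells were transiently transfected with promoter-driven reporter constructs and treated for 24 hours. Reporter transcripts were quantified by RT-PCR with fluorescent primer extension; bidirectional curve fitting used DMSO as reference.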

[6] = target: Hepatocyte nuclear factor 3-beta (Homo sapiens) (UniProt Q9Y261); test: ATG_FoxA2_CIS: Attagene CIS-FACTORIAL HepG2 Assay for human Forkhead box A2 (FOXA2) (AID 2282942); details: HepG2 cis-reporter transcription factor activity, 24 h; actives raise or lower the signal
Method in brief: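 Fluorescence signal of reporter cDNA fragments, separated by capillary electrophoresis, reflects endogenous transcription factor activity in transfected HepG2 after 24 h. Both increases and decreases fitted against DMSO.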

[7] = ATG_FoxO_CIS: Attagene CIS-FACTORIAL HepG2 Assay for human Forkhead box O (FoxO) (AID 2282943); details: HepG2 Attagene cis-reporter, FoxO element, mRNA; actives raise or lower the signal
Method in brief: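 HepG2 cells transiently transfected with cis-promoter-driven multiple reporter transcription units; 24 h after chemical dosing, reporter mRNA quantified by RT-PCR, fluorescent primer extension, HpaI digestion and capillary electrophoresis. Bidirectional fitting versus DMSO baseline.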

[8] = ATG_GATA_CIS: Attagene CIS-FACTORIAL HepG2 Assay for human GATA Binding Protein (AID 2282944); details: HepG2 GATA cis-element reporter, Attagene multiplex mRNA; actives raise or lower the signal
Method in brief: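 Transient MRTU transfection, HepG2, 24 h compound exposure. Total RNA → oligo(dT) RT → PCR → 6-FAM primer extension → HpaI cut → CE. Bidirectional fit vs DMSO.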

[9] = ATG_GLI_CIS: Attagene CIS-FACTORIAL HepG2 Assay for human Zinc Finger Protein GLI1 (AID 2282945); details: HepG2, Attagene cis-factorial reporter mRNA, GLI element; actives raise or lower the signal
Method in brief: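 HepG2 cells transiently transfected with cis-promoter multiplexed reporter units report endogenous transcription factor activity. After 24 h chemical exposure, reporter mRNA was quantified by RT-PCR, 6-FAM labelling, HpaI digestion and capillary electrophoresis, with bidirectional fitting against DMSO.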

[10] = ATG_GRE_CIS: Attagene CIS-FACTORIAL HepG2 Assay for human Glucocorticoid Response Elements (GRE) (AID 2282947); details: HepG2 GRE cis-reporter, Attagene multiplex mRNA; actives raise or lower the signal
Method in brief: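 Following 24 h chemical exposure of transiently transfected HepG2 cells, total RNA was reverse-transcribed and reporter cDNA amplified, fluorescently labelled and sized by capillary electrophoresis. Signal gain or loss was fitted relative to DMSO vehicle.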

[11] = ATG_ISRE_CIS: Attagene CIS-FACTORIAL HepG2 Assay for human Interferon Regulatory Factor 1 (IRF1) binding to an Interferon-Stimulated Response Element (ISRE) (AID 2282948); details: HepG2 ISRE cis-reporter (Attagene), mRNA transcription readout; actives raise or lower the signal
Method in brief: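 Cell-based cis-reporter assay; HepG2; 24 h exposure; reporter mRNA by RT-PCR plus capillary electrophoresis fluorescence; activity in either direction scored relative to DMSO.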

[12] = ATG_M_32_CIS: Attagene CIS-FACTORIAL HepG2 Assay for M32 Transcription Factor (Internal Marker) (AID 2282949); details: HepG2 Attagene cis-factorial M32 reporter, mRNA; actives raise or lower the signal;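 further: background control marker of the multiplexed CIS panel rather than a real target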
Method in brief: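 Fluorescent capillary electrophoresis peaks of HpaI-digested, FAM-labelled RT-PCR reporter products give the signal. Source: transiently transfected human liver HepG2 cells, 24 h after chemical dosing; bidirectional fitting against DMSO.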

[13] = ATG_M_06_CIS: Attagene CIS-FACTORIAL HepG2 Assay for M06 Transcription Factor (Internal Marker) (AID 2282950); details: HepG2 Attagene CIS-FACTORIAL M06 internal marker reporter; actives raise or lower the signal
Method in brief: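 Read-out is fluorescence of labelled reporter cDNA fragments resolved by capillary electrophoresis after RT-PCR. Cells: HepG2 carrying transfected cis-promoter reporter units, treated 24 h. Gain or loss of signal fitted relative to DMSO.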

[14] = target: Hepatocyte nuclear factor 6 (Homo sapiens) (UniProt Q9UBC0); test: ATG_HNF6_CIS: Attagene CIS-FACTORIAL HepG2 Assay for human Hepatocyte Nuclear Factor 6 (HNF6) (AID 2282952); details: HepG2 Attagene cis-factorial HNF6 reporter transcription; actives raise or lower the signal
Method in brief: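 Multiplexed mRNA reporter assay in transfected HepG2; 24 h dosing; RT-PCR plus capillary electrophoresis fluorescence; DMSO-referenced bidirectional curve fitting.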

[15] = target: Heat shock factor protein 1 (Homo sapiens) (UniProt Q00613); test: ATG_HSE_CIS: Attagene CIS-FACTORIAL HepG2 Assay for human Heat Shock Transcription Factor 1 (HSE) (AID 2282953); details: HepG2 HSE cis-reporter, Attagene RNA transcription; actives raise or lower the signal
Method in brief: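 HepG2, transient MRTU transfection, cis-promoter reporters (endogenous TF activity). 24 h compound. RNA → oligo(dT) RT → PCR → 6-FAM primer extension → HpaI cut → CE. Bidirectional fit vs DMSO.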

[16] = ATG_MRE_CIS: Attagene CIS-FACTORIAL HepG2 Assay for human Metal Responsive Element (MRE) (AID 2282954); details: HepG2 MRE cis-reporter transcription, Attagene multiplex; actives raise or lower the signal
Method in brief: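 Step one: transfect HepG2 with cis-regulated reporter units. Step two: dose 24 h. Step three: isolate RNA, RT-PCR, 6-FAM label, HpaI digest, capillary electrophoresis. Fit bidirectionally to DMSO.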

[17] = ATG_PBREM_CIS: Attagene CIS-FACTORIAL HepG2 Assay for human Phenobarbital-responsive Enhancer Module (PBREM) (AID 2282955); details: HepG2 PBREM cis-reporter, Attagene multiplexed transcription; actives raise or lower the signal
Method in brief: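 Readout: reporter mRNA, fluorescent RT-PCR fragments separated by capillary electrophoresis. System: HepG2 transiently transfected with cis-regulated reporter units. Exposure: 24 h. Analysis: bidirectional, DMSO baseline.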

[18] = ATG_ERE_CIS: Attagene CIS-FACTORIAL HepG2 Assay for Estrogen Response Element (ERE) (AID 2282940); details: HepG2 ERE cis-reporter, Attagene RNA transcript; actives raise or lower the signal
Method in brief: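 Transient MRTU transfection of human HepG2; cis-element promoters; 24 h dosing; total RNA → RT (oligo dT) → PCR → 6-FAM primer extension → HpaI digest → CE fluorescence. Bidirectional fit, DMSO baseline.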

[19] = target: Bile acid receptor (Homo sapiens) (UniProt Q96RI1); test: ATG_IR1_CIS: Attagene CIS-FACTORIAL HepG2 Assay for human Nuclear Receptor Subfamily 1 Group H Member 4 (NR1H4), IR1 submotif (AID 2282946); details: IR1 reporter transcription, actives raise or lower the signal
Method in brief: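 Transient MRTU transfection, HepG2; 24 h dosing; RNA → RT-PCR → 6-FAM primer extension → HpaI digest → capillary electrophoresis fluorescence. Gain/loss of signal fitted relative to DMSO.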

[20] = target: Hypoxia-inducible factor 1-alpha (Homo sapiens) (UniProt Q16665); test: ATG_HIF1a_CIS: Attagene CIS-FACTORIAL HepG2 Assay for human Hypoxia Inducible Factor 1 (HIF1A) (AID 2282951); details: HepG2 Attagene cis-factorial HIF1a reporter transcription; actives raise or lower the signal
Method in brief: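 Endogenous-TF cis reporter readout, human HepG2 cells, 24 h incubation; mRNA detected via RT-PCR and capillary electrophoresis fluorescence; DMSO-normalised bidirectional fitting.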

Sequence of Bile acid receptor (Homo sapiens) (Q96RI1 whole entry, looked up): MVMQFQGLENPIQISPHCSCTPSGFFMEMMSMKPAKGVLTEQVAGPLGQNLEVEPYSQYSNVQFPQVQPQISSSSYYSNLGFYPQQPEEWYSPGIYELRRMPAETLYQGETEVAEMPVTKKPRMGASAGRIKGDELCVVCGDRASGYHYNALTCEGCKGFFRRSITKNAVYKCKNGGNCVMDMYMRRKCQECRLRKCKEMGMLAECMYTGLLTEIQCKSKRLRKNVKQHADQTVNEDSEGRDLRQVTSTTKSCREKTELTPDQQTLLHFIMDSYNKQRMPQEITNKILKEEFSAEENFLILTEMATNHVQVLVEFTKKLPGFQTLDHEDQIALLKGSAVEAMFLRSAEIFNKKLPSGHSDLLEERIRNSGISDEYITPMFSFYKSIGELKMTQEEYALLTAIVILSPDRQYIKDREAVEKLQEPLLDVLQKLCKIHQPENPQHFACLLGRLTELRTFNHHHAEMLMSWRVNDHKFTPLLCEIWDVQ
Sequence of Hepatocyte nuclear factor 3-beta (Homo sapiens) (Q9Y261 whole entry, looked up, the tested form may be a part): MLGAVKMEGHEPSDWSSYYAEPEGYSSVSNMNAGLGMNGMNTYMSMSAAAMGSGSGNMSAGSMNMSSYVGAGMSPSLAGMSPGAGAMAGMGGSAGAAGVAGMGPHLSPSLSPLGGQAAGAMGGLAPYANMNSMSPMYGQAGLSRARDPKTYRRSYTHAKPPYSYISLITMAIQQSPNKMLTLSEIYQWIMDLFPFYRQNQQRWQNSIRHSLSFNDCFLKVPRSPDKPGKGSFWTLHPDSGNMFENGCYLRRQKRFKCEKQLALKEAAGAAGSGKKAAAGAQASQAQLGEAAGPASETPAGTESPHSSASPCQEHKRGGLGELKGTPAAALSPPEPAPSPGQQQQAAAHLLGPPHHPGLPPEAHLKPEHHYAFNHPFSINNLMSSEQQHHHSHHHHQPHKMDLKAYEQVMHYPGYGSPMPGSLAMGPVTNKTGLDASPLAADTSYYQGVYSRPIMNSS
Sequence of Hepatocyte nuclear factor 6 (Homo sapiens) (Q9UBC0 whole entry, looked up): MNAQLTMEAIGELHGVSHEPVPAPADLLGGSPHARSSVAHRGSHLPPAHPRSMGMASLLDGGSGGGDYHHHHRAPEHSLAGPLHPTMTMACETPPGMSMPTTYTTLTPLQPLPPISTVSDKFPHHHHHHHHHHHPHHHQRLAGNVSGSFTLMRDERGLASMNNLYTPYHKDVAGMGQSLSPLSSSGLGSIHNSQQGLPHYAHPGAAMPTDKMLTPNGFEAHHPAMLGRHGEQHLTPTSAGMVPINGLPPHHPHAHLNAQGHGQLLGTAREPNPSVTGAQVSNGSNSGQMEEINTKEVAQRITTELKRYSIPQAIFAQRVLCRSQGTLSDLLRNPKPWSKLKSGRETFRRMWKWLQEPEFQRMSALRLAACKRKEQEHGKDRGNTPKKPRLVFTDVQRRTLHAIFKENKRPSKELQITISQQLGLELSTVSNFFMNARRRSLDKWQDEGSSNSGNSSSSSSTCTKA
Sequence of Heat shock factor protein 1 (Homo sapiens) (Q00613 whole entry, looked up): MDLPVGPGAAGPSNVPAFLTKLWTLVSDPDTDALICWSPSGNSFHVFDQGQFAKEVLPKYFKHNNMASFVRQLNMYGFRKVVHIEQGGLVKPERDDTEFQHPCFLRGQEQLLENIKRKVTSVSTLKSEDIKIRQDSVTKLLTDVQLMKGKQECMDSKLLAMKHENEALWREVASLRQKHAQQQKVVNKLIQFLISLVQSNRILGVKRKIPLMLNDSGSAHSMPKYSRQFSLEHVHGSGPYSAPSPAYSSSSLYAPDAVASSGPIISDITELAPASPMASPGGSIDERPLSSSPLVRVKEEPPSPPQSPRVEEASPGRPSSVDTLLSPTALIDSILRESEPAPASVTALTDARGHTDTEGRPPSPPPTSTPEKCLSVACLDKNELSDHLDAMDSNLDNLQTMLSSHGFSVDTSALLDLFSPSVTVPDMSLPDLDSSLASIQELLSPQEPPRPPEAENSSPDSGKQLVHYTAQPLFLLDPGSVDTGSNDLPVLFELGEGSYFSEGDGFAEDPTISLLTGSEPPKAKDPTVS
Sequence of Hypoxia-inducible factor 1-alpha (Homo sapiens) (Q16665 whole entry, looked up): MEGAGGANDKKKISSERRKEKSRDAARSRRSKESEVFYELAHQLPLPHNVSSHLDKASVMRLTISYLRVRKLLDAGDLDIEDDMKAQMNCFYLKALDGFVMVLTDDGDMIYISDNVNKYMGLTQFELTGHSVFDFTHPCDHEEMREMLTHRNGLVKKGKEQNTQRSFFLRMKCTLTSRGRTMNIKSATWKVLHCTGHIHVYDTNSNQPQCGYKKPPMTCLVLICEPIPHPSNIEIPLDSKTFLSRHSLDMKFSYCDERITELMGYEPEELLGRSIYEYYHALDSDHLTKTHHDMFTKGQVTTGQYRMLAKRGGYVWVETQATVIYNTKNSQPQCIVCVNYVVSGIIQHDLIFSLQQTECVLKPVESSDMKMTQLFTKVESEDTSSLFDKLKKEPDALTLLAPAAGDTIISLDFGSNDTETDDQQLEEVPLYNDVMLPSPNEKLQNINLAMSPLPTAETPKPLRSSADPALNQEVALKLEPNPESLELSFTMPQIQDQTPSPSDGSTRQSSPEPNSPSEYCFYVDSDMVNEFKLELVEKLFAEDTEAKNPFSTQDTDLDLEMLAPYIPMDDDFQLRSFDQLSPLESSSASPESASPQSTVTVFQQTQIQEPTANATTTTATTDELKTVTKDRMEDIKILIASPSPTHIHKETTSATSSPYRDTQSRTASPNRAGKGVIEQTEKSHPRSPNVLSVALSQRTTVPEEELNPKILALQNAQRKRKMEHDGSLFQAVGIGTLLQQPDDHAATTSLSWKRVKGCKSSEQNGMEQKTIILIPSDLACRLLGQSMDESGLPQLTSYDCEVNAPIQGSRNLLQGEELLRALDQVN

## CCC(=O)O[C@H]1CC[C@H]2[C@@H]3CCC4=CC(=O)CC[C@]4(C)[C@H]3CC[C@]12C
[1]
  outcome: inactive
[2]
  outcome: inactive
[3]
  AC50: 100 µM (active) and 77.1 µM (active) and 129 µM (active)
[4]
  outcome: inactive
[5]
  outcome: inactive
[6]
  AC50: 187 µM (active)
  outcome: inactive
[7]
  AC50: 135 µM (active) and 185 µM (active)
  outcome: inactive
[8]
  AC50: 140 µM (active)
  outcome: inactive
[9]
  outcome: inactive
[10]
  AC50: 157 µM (active)
  outcome: inactive
[11]
  AC50: 100 µM (active) and 131 µM (active)
  outcome: inactive
[12]
  outcome: inactive
[13]
  outcome: inactive
[14]
  AC50: 169 µM (active) and 187 µM (active)
  outcome: inactive
[15]
  AC50: 159 µM (active) [middle of 4 runs]
[16]
  AC50: 136 µM (active) [middle of 4 runs]
[17]
  AC50: 136 µM (active) and 100 µM (active)
  outcome: inactive

## CCCCCCCCOC(=O)c1ccccc1C(=O)OCCCCCCCC
[1]
  outcome: inactive
[2]
  outcome: inactive
[3]
  outcome: inactive
[4]
  outcome: inactive
[18]
  outcome: inactive
[5]
  outcome: inactive
[6]
  outcome: inactive
[7]
  outcome: inactive
[8]
  outcome: inactive
[9]
  outcome: inactive
[19]
  outcome: inactive
[11]
  outcome: inactive
[12]
  outcome: inactive
[13]
  outcome: inactive
[14]
  outcome: inactive
[15]
  outcome: inactive
[16]
  outcome: inactive
[17]
  outcome: inactive

## ClC(Cl)=C(c1ccc(Cl)cc1)c1ccc(Cl)cc1
[1]
  AC50: 58.3 µM (active) and 24.8 µM (active)
  outcome: inactive
[2]
  outcome: inactive
[3]
  outcome: inactive
[4]
  AC50: 129 µM (active)
  outcome: inactive
[18]
  AC50: 14 µM (active) [middle of 4 runs]
[5]
  outcome: inactive
[6]
  outcome: inactive
[7]
  outcome: inactive
[8]
  AC50: 155 µM (active)
  outcome: inactive
[9]
  AC50: 131 µM (active) and 63.1 µM (active) and 121 µM (active)
  outcome: inactive
[19]
  AC50: 21.5 µM (active) and 27.7 µM (active) and 184 µM (active)
  outcome: inactive
[10]
  outcome: inactive
[11]
  AC50: 100 µM (active)
  outcome: inactive
[12]
  outcome: inactive
[13]
  outcome: inactive
[14]
  outcome: inactive
[15]
  AC50: 174 µM (active)
  outcome: inactive
[16]
  AC50: 156 µM (active)
  outcome: inactive
[17]
  outcome: inactive

## CCNc1nc(NC(C)C)nc(SC)n1
[1]
  outcome: inactive
[2]
  outcome: inactive
[3]
  outcome: inactive
[4]
  outcome: inactive
[5]
  outcome: inactive
[6]
  outcome: inactive
[7]
  outcome: inactive
[8]
  outcome: inactive
[9]
  outcome: inactive
[11]
  outcome: inactive
[12]
  outcome: inactive
[13]
  outcome: inactive
[20]
  outcome: inactive
[14]
  outcome: inactive
[15]
  outcome: inactive
[16]
  outcome: inactive
[17]
  outcome: inactive

## N#Cc1ccc(N(CC(N)=O)CC(F)(F)F)cc1C(F)(F)F
[1]
  outcome: inactive
[2]
  outcome: inactive
[3]
  AC50: 25.3 µM (active)
[4]
  outcome: inactive
[5]
  outcome: inactive
[6]
  outcome: inactive
[7]
  outcome: inactive
[8]
  outcome: inactive
[9]
  outcome: inactive
[19]
  outcome: inactive
[11]
  outcome: inactive
[12]
  outcome: inactive
[13]
  outcome: inactive
[14]
  outcome: inactive
[15]
  outcome: inactive
[16]
  outcome: inactive

From PubChem BioAssay (EPA / NIEHS)
